In all, about 100,000 compounds went through this assay and about 770 (0.77%) were called active. Many of the other results were omitted from the sample, so actives are more common in it than they were. Values without a mark were called inactive. Rule as the data show it: active = inhibition above about 50%; inactive = the rest.

The inhibition is the drop in the measured response relative to a control, in per cent.

The assay deals with Gag-Pol polyprotein (Human immunodeficiency virus type 1 group M subtype B (isolate HXB2)) (UniProt P04585). Kind of assay: RNase H inhibition, HIV 1 Gag Pol polyprotein, FRET biochemical assay, screening (AID 372). The following applies: HIV-1 RT RNase H, FRET RNA/DNA substrate fluorescence; at 10 µM; active compounds read high.
Take `O=C(CN(c1cccc(Cl)c1)S(=O)(=O)c1ccccc1)N1CCN(Cc2ccccc2)CC1`: the inhibition is 14%. Consider `COc1ccc(N2C(=O)/C(=C/c3cccn3-c3ccc(Br)cc3)C(=O)NC2=S)cc1`, for which the inhibition was 29%. For the compound `O=C(N/N=C/c1ccc(Cl)cc1Cl)c1ccccc1Cl`, the inhibition was 5%.

Turning to `O=C1NC(=O)N(c2ccccc2)C(=O)/C1=C\c1cccc(OCc2ccc(F)cc2)c1`, the inhibition is 9%. For the compound `CCCCOc1ccc(C(=O)N2CCCc3ccccc32)cc1`, the inhibition is 13%. To `CCOc1ccccc1OCCCCOc1cc(C)ccc1Cl` belongs 5%. On to `Cc1c(N2C(=O)S/C(=C\c3cccc([N+](=O)[O-])c3)C2=O)c(=O)n(-c2ccccc2)n1C`, for which the inhibition was 59% (active). The value for `COc1ccc(C(NC(=O)C(C)C)c2ccc3cccnc3c2O)cc1OC` (configuration not stated) was 5%; that for `COc1cc(C=C2C(=O)NC(=O)NC2=O)ccc1OCc1c(C)ccc2ccccc12` was 31%; that for `Cc1ccc(N2C(=O)C(=Cc3ccc(O)cc3)C(=O)N(c3ccc(C)cc3)C2=S)cc1` was 56% (active). The value for `COc1ccc(-c2csc(N3N=C(c4ccc(Cl)cc4)CC3c3ccc(OC)c(OC)c3)n2)cc1F` (configuration not stated) was 3%; that for `COc1ccc(CNC(=O)C(=O)Nc2cc(C)ccc2OC)cc1` was 30%; that for `Cc1cccc(-n2c(C)cc(/C=N/NC(N)=O)c2C)c1` was 29%. To `O=[N+]([O-])c1ccc(-c2ccc(/C=N/n3cnnc3)o2)c(Br)c1` belongs 12%; to `Cc1ccc(Cl)cc1NC(=O)C(=O)NN=C1CCN(C)CC1`, 0%. Turning to `Cc1cccc(OCC(=O)Nc2cccc(-c3nc4ccccc4s3)c2)c1`, the inhibition is 9%. On to `O=C(COc1ccc(Br)cc1)Nc1ccc(-c2nc3cc(Cl)ccc3o2)cc1`, for which the inhibition was 59% (active).

`O=c1oc(/C=C\c2ccccc2)nc2ccc(Cc3ccc4nc(/C=C\c5ccccc5)oc(=O)c4c3)cc12`: the inhibition was 7%.

Turning to `CCCCn1c(O)c(/C=C2\C=Nc3ccccc32)c(=O)[nH]c1=O`, the inhibition was 25%.

Consider `O=C(Nc1ccccc1)c1c(NC(=S)Nc2ccccc2)sc2c1CCCC2`, for which the inhibition is 46%.

With `Cc1ccc(N2C(=O)c3cccnc3C2=O)cc1C`, the inhibition was 50% (active). As to `CCOc1cccc(N2C(=O)NC(=O)/C(=C\c3cn(CC(=O)OC)c4ccccc34)C2=O)c1`, the inhibition is 0%.

Take `CCOC(=O)/C(C#N)=C1/C=C(c2ccccc2)N=C(c2ccccc2)N1`: the inhibition was 16%. On to `Cc1cccc(C(=O)N2N=C(c3ccc(F)cc3)CC2(O)C(F)(F)F)c1` (configuration not stated), for which the inhibition was 0%.

As for `CCOc1ccc(/C=C/c2c([N+](=O)[O-])c(=O)n(C)c(=O)n2C)cc1`, the inhibition was 16%. To `O=C1C(=Cc2ccc(I)o2)C(=O)c2ccccc21` belongs 9%. As to `CC(NC(=O)CSc1ncc(-c2ccccc2)[nH]1)c1ccccc1` (configuration not stated), the inhibition is 12%. Take `CCn1c2ccccc2c2cc(CN3CCC(C)CC3)ccc21`: the inhibition was 7%. For the compound `CCOC(=O)c1ccc(N2C(=O)C3C(C2=O)C2(c4ccccc4)C(=O)C3(c3ccccc3)C(c3ccc(OC)cc3)=C2c2ccc(OC)cc2)cc1` (configuration not stated), the inhibition is 44%.

As to `Cc1ccc(/C(O)=C2\C(=O)C(=O)N(CCCC(=O)O)C2c2ccc(F)cc2)cc1` (configuration not stated), the inhibition was 4%. In the case of `O=c1/c(=C/c2cc([N+](=O)[O-])ccc2OCCCOc2ccccc2)sc2nc3ccccc3n12`, the inhibition was 4%. With `COC(=O)c1ccc(/C=C2\N=C(c3ccc(F)cc3)OC2=O)cc1`, the inhibition is 0%. Consider `Cc1sc(NC(=O)C2CCCCC2)c(C(N)=O)c1C`, for which the inhibition is 7%. The value for `COc1ccc(CNC(=O)C(=O)Nc2ccc(OC)cc2)cc1` was 0%; that for `Cc1ccc(-c2nc3cc(Cl)ccc3o2)cc1NC(=O)c1cccc(Cl)c1` was 15%; that for `COc1cc(C=O)ccc1OCCOc1cccc(Oc2ccccc2)c1` was 21%. As for `O=C(Nc1ccc2ccccc2c1)c1ccccc1Cl`, the inhibition is 3%. For the compound `O=C(N/N=C/c1ccc(O)c(O)c1)c1ccc(O)cc1`, the inhibition is 37%.

On to `CCOCCOC(=O)C1=C(C)N(CC)C(=O)NC1c1ccc([N+](=O)[O-])cc1` (configuration not stated), for which the inhibition was 0%.

Consider `CCOC(=O)C1=C(C)N=c2s/c(=C\c3ccc(-c4ccc(C)c([N+](=O)[O-])c4)o3)c(=O)n2C1c1ccc(OC)c(OC)c1` (configuration not stated), for which the inhibition is 18%. As to `C#CCOc1ccc(C=C2C(=O)NC(=S)NC2=O)cc1Br`, the inhibition is 19%. With `Cc1ccc(NS(=O)(=O)c2cc(Cl)ccc2Cl)c(C)c1`, the inhibition was 20%. As to `COc1cc(OC)c(OC)cc1CN1CCN(C/C=C/c2ccccc2)CC1`, the inhibition is 14%.

With `CCOC(=O)C1=C(C)N=c2s/c(=C\c3ccc(-c4cc(C)c(C)c([N+](=O)[O-])c4)o3)c(=O)n2C1c1ccc(OC)c(OC)c1` (configuration not stated), the inhibition is 51% (active).

As to `CCOc1cc(/C=C(\C#N)c2ccc([N+](=O)[O-])cc2)ccc1O`, the inhibition was 8%. The value for `CCOc1ccccc1NC(=O)CSCc1ccccc1Cl` was 51% (active); that for `O=C(NN1CCOCC1)c1ccc(Br)cc1` was 2%; that for `COC(=O)c1sccc1NS(=O)(=O)c1ccc(Cl)cc1` was 70% (active). For the compound `O=C(N/N=C/c1ccc(Cl)c([N+](=O)[O-])c1)c1ccccn1`, the inhibition is 11%. Take `CC1(C)NC(=O)N(CC(O)COc2cccc(OCC(O)CN3C(=O)NC(C)(C)C3=O)c2)C1=O` (configuration not stated): the inhibition was 11%. To `Oc1cc(-c2ccccc2)c2c(c1)C1CCCCC1(N1CCOCC1)O2` (configuration not stated) belongs 0%; to `O=C1c2cccc3c(Cl)ccc(c23)C(=O)N1O`, 15%. With `CC(=O)c1cccc(NC(=O)CC2S/C(=N\N=C(/C)c3ccc(Cl)cc3)NC2=O)c1` (configuration not stated), the inhibition was 13%. In the case of `NS(=O)(=O)c1ccc(CCNC(=O)/C=C/c2cccc([N+](=O)[O-])c2)cc1`, the inhibition was 4%. As to `NC(=O)c1c(N)sc2c1CCCCCCCCCC2`, the inhibition is 28%.

`CCCC(=O)N(c1ccc(N(C(=O)CCC)S(=O)(=O)c2ccccc2)cc1)S(=O)(=O)c1ccccc1`: the inhibition was 1%. Turning to `O=C(NC(=S)Nc1cccc(NC(=O)c2ccc(Cl)cc2Cl)c1)c1ccco1`, the inhibition was 11%.

`CCOc1ccc(N(CC(=O)NCCSCc2ccccc2)S(=O)(=O)c2ccccc2)cc1`: the inhibition was 10%.

For the compound `O=C1C2C3C=CC(C3)C2C(=O)N1CNc1ccccc1` (configuration not stated), the inhibition was 6%. To `COc1ccc(CSCC(=O)N/N=C/c2c(Cl)cccc2Cl)cc1` belongs 60% (active); to `CC(=O)Nc1ccc2nn(-c3ccc(F)cc3)nc2c1`, 4%.

Turning to `O=C1C(Cl)=CC(=NS(=O)(=O)c2ccc(Cl)cc2)C=C1Cl`, the inhibition was 28%. The value for `CC1=C(C(=O)OCC(C)C)C(c2cccc(O)c2)C2=C(CC(c3ccc(Cl)cc3)CC2=O)N1` (configuration not stated) was 21%.

For the compound `COc1ccc(Br)cc1/C=C/C(=O)Nc1ccc(O)c(-c2nc3ccccc3o2)c1`, the inhibition is 14%. Consider `Cc1ccc2nc(-c3sc(=S)n(-c4ccccc4)c3N)[nH]c2c1`, for which the inhibition is 21%. In the case of `O=C1NC(=O)N(Cc2ccco2)C(=O)/C1=C\c1ccc(-c2ccc(C(=O)O)cc2)o1`, the inhibition is 35%.

Regarding `Oc1c(Cl)cc(Cl)cc1C=Nc1ccc(-c2nc3ccccc3[nH]2)cc1`, the inhibition is 0%. Regarding `O=C(O)c1c(-c2ccccc2)oc2ccc(OCc3ccccc3)cc12`, the inhibition was 0%. Consider `COc1ccc(-c2ccc(/C=C3/C(=O)NN(c4ccc(C)c(Cl)c4)C3=O)o2)c([N+](=O)[O-])c1`, for which the inhibition is 24%. Regarding `CCOC(=O)C1=C(C)N=c2s/c(=C\c3ccc(-c4ccc(Cl)c(Cl)c4)o3)c(=O)n2C1c1ccc(OC)cc1OC` (configuration not stated), the inhibition was 10%. As for `Cc1ccc(NC(=S)NC(=O)/C=C/c2ccccc2)cc1Cl`, the inhibition is 51% (active).

As for `Cc1ccc(-n2nc3cc(C)c(NC(=O)/C=C/c4cccc([N+](=O)[O-])c4)cc3n2)cc1`, the inhibition is 12%. To `Cc1ccc(NC(=O)CSc2nc3ccccc3s2)cc1C` belongs 41%; to `Cc1ccc2nc(-c3ccc(NC(=S)NC(=O)c4ccc(F)cc4)cc3)oc2c1`, 45%. As to `Cc1c(CCNC(=O)c2ccccc2)c2ccccc2n1Cc1ccccc1`, the inhibition is 57% (active). To `Cc1cc([N+](=O)[O-])ccc1-c1ccc(/C=C2/C(=O)NC(=O)N(Cc3ccco3)C2=O)o1` belongs 25%. Consider `CCc1c(C)c2ccc(OCc3ccccc3)c(C)c2oc1=O`, for which the inhibition is 16%.

`O=C(COc1ccccc1Cl)Nc1cccc(NC(=O)c2ccccc2)c1`: the inhibition was 6%.

In the case of `COc1cc([N+](=O)[O-])ccc1NC(=O)c1ccc(-c2cc(Cl)ccc2Cl)o1`, the inhibition is 60% (active). Turning to `O=C(NC(=S)Nc1nc(-c2cccc([N+](=O)[O-])c2)cs1)c1ccc(Cl)cc1`, the inhibition is 35%.

As to `COC(=O)c1c(NC(=O)Cc2ccccc2)sc(C)c1C`, the inhibition was 24%. The value for `CCOc1ccc(/C=C2\C(=O)NC(=O)N(c3cc(C(F)(F)F)ccc3Cl)C2=O)cc1OC` was 11%. For `CCC(Oc1ccccc1)C(=O)Nc1cc(Cl)ccc1OC` (configuration not stated), the inhibition was 56% (active).

In the case of `Cc1cc2nn(-c3ccccc3)nc2cc1NC(=O)/C=C/c1ccccc1`, the inhibition is 12%. In the case of `COc1cc(/C=C2\SC(=S)NC2=O)cc(Br)c1OC`, the inhibition is 5%. Regarding `O=[N+]([O-])c1cc2c(cc1C=Nc1cc(Cl)cc(Cl)c1)OCO2`, the inhibition was 5%.

`N=C1/C(=C/c2ccc(-c3ccccc3Cl)o2)C(=O)N=C2SC(c3ccccc3)=NN12`: the inhibition is 56% (active). With `O=C(NC(=S)Nc1cc(-c2nc3ccccc3o2)ccc1Cl)c1ccccc1Br`, the inhibition is 9%.

With `CCCOC(=O)C1=C(C)NC2=C(C(=O)CC(c3ccccc3)C2)C1c1ccccc1Br` (configuration not stated), the inhibition is 58% (active).

On to `COc1ccc(NC(=O)c2c(NC(=O)c3ccco3)sc(-c3ccccc3)c2C)cc1`, for which the inhibition is 12%. `CC(C)(C)c1nnc(-c2cccc([N+](=O)[O-])c2)o1`: the inhibition is 8%.

As to `O=C(Nc1ccc(Cl)cc1Cl)c1ccc(-c2ccccc2)cc1`, the inhibition is 0%. With `O=C(N/N=C/c1ccc(/C=N/NC(=O)c2cccc([N+](=O)[O-])c2)cc1)c1cccc([N+](=O)[O-])c1`, the inhibition was 12%.

For `Cc1cc(C)n(C(=O)C(C)N2C(=O)c3ccccc3C2=O)n1` (configuration not stated), the inhibition is 43%.

`COc1ccccc1/C=N\N(C)c1nc(-c2ccccc2)cc(-c2ccccc2)n1`: the inhibition is 17%. As to `COc1ccccc1C1NC(=S)NC(C)=C1C(C)=O` (configuration not stated), the inhibition was 5%. Regarding `COc1ccc(NC(=NCCc2ccccc2)SC2CC(=O)N(c3ccc(F)cc3)C2=O)cc1` (configuration not stated), the inhibition is 9%.
